21 compounds from PubChem BioAssay (NCATS) can be followed below.

The structures appear in SMILES notation. Results filed as inconclusive are left out. More than one record can exist for a structure, and the calls need not agree. A number with no mark means an inactive call. Active and inactive are the calls of the source. Calls come from the whole dose curve; as a rule, active = well fitted curve in the direction sought with a large enough effect; inconclusive = small, poorly fitted or top-dose-only effect, or another doubt; inactive = no such curve, though single readings can be large; an effect the other way counts as inactive or inconclusive.

One assay deals with OV90. As to the kind of experiment: Primary qHTS to identify gynecologic anti-cancer compounds using libraries of approved drugs and bioactive compounds (AID 1345084). Note: nearly all actives have a fitted effect of over 55% in size. The following applies: Gynecologic cancer cell panel viability, ATPlite luminescence, 48 h; series mostly up to 57.5 µM. Put shortly: (§1)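 48 h compound exposure at 37 C, 5% CO2; five-point qHTS. ATPlite luminescence readout of cell ATP.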
(Quantitative high-throughput screening tests each substance at several concentrations.)

For a further assay, the system named is PA-1. Described as above. The following applies: Gynecologic cancer cell panel viability, ATPlite luminescence, 48 h; series mostly up to 57.5 µM. The gist of the method: as §1
On the technique in general: Cellular ATP, detected with luciferase, serves as a proxy for viable cell number.

A further assay relates to SKOV3. Described as above. The following applies: Gynecologic cancer cell panel viability, ATPlite luminescence, 48 h; series mostly up to 57.5 µM. Put shortly: as §1
For the next assay, the system named is Tov-21-G. Described as above. The following applies: Gynecologic cancer cell panel viability, ATPlite luminescence, 48 h; series mostly up to 57.5 µM. The gist of the method:
as §1

For a further assay, the system named is Tov112D. Described as above. The following applies: Gynecologic cancer cell panel viability, ATPlite luminescence, 48 h; series mostly up to 57.5 µM. The gist of the method:
as §1

Assay [1] is described as follows: Drug repurposing screens with cells derived from glioblastoma tumor samples (AID 1345199). Note: nearly all actives have a fitted effect of over 40% in size. As to conditions: GBM patient neurospheres viability, ATP luminescence, 48 h. Put shortly: (§2)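 Primary testing used CD133+ neurospheres from four GBM patients, seven concentrations, 48 h exposure and ATP-based viability; confirmation added three slower-growing patient lines.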

For another assay, the system named is astro. The assay is described as above. As to conditions: viability, ATP luminescence, 48 h; series mostly up to 45.9 µM. The gist of the method: as §2
Setting [2] is: at 45.9 µM (top of the series), tumour line B.
Setting [3] is: at 45.9 µM (top of the series), tumour line D.
The mark [4] stands for this setting: at 46.1 µM (top of the series), tumour line C.
Setting [5] is: at 46 µM (top of the series), tumour line A.
Setting [6] is: at 20 µM (top of the series), tumour line C.
The mark [7] stands for this setting: at 21.2 µM (top of the series), tumour line B.
Setting [8] is: at 21.2 µM (top of the series), tumour line D.
[9] abbreviates: at 21.3 µM (top of the series), tumour line A.
% is set by controls: 0 for no effect and ±100 for the full control effect; potency is the fitted concentration of half-maximal effect.

Regarding `c1cnc(N2CCN(Cc3ccc4c(c3)OCO4)CC2)nc1`, the Potency result in the assay with OV90, with PA-1, in the assay with SKOV3, in the assay on Tov-21-G and with Tov112D was “inactive” in each case. In addition, the activity, negative = cell killing in assay [1] (setting [2]) is -3.93%; in assay [1] (setting [3]) it was -6.17%; in assay [1] (setting [4]) it was -21.6%.
On to `CCCC(C(=O)OCCN(CC)CC)(c1ccccc1)c1ccccc1`, for which, in the assay with OV90, the Potency is 12.6 µM (active).
Regarding `O=C(CCNNC(=O)c1ccncc1)NCc1ccccc1`, the Potency result in the assay on OV90, in the assay on PA-1, in the assay with SKOV3, with Tov-21-G and with Tov112D was “inactive” each time. The activity, negative = cell killing in assay [1] (setting [2]) was -4.66%; in assay [1] (setting [3]) it was -5.12%; in assay [1] (setting [5]) it was -24.8%; in assay [1] (setting [4]) it was 1.75%.
On to `CC1=C(C)C(=O)C(CCCCC#CCCCC#CCO)=C(C)C1=O`, for which the Potency result in the assay with OV90, in the assay on PA-1, in the assay on SKOV3, with Tov-21-G and with Tov112D was “inactive” throughout.
For `Cc1cc(C)c(/C=C2\C(=O)Nc3ccccc32)[nH]1`, the Potency entry in the assay with OV90, in the assay on PA-1, in the assay on SKOV3, with Tov-21-G and in the assay on Tov112D was “inactive” throughout. The activity, negative = cell killing in assay [1] (setting [2]) was -6.6%. Further, in assay [1] (tumour line A), the Potency is 31.6 µM (active).
As to `Nc1c2c(nc3ccccc13)CCCC2O` (configuration not stated), the Potency entry in the assay with OV90, in the assay on PA-1, with SKOV3, in the assay on Tov-21-G and in the assay with Tov112D was “inactive” in each case. The values for the activity, negative = cell killing in assay [1] (setting [2]), in assay [1] (setting [3]) and in assay [1] (setting [4]) were 4.45%, 4.03% and -7.2%, respectively.
Turning to `CC(C(=O)O)c1ccc(CC2CCCC2=O)cc1` (configuration not stated), the Potency entry in the assay on OV90, with PA-1, in the assay with SKOV3, in the assay on Tov-21-G and with Tov112D was “inactive” each time. Further, the activity, negative = cell killing was -3.22% in assay [1] (setting [2]), 4.21% in assay [1] (setting [3]), -18.9% in assay [1] (setting [5]) and -19.4% in assay [1] (setting [4]).
On to `COc1ccc([C@@H]2Sc3ccccc3N(CCN(C)C)C(=O)[C@@H]2OC(C)=O)cc1`, for which the Potency entry in the assay on OV90, with PA-1, with SKOV3, with Tov-21-G and in the assay on Tov112D was “inactive” throughout. The activity, negative = cell killing in assay [1] (setting [4]) was -13.9%.
As to `C[C@@H](O)[C@H]1C(=O)N2C(C(=O)O)=C(SCCN=CN)C[C@H]12`, the Potency result in the assay with OV90, in the assay with PA-1, in the assay on SKOV3, in the assay on Tov-21-G and in the assay with Tov112D was “inactive” in each case. In addition, the activity, negative = cell killing is -11.4% in assay [1] (setting [6]), -16.2% in assay [1] (setting [7]), -8.7% in assay [1] (setting [8]) and -14.5% in assay [1] (setting [9]).
As to `CCN(Cc1ccncc1)C(=O)C(CO)c1ccccc1` (configuration not stated), the Potency result in the assay on OV90, in the assay on PA-1, in the assay on SKOV3, with Tov-21-G and in the assay with Tov112D was “inactive” each time. Further, the activity, negative = cell killing in assay [1] (setting [2]) was -2.8%; in assay [1] (setting [3]), -5.82%; in assay [1] (setting [5]), -16.9%; in assay [1] (setting [4]), 1.27%.
With `CCc1c(C)[nH]c2c1C(=O)C(CN1CCOCC1)CC2` (configuration not stated), the Potency result in the assay with OV90, with PA-1, with SKOV3, in the assay with Tov-21-G and with Tov112D was “inactive” each time. Further, the activity, negative = cell killing in assay [1] (setting [6]) was -3.97%; in assay [1] (setting [7]) it was -15.8%; in assay [1] (setting [8]), 1.91%.
As for `NC/C=C/C(=O)O`, the Potency entry with OV90, with PA-1, with SKOV3, in the assay on Tov-21-G and in the assay on Tov112D was “inactive” throughout. The activity, negative = cell killing in assay [1] (setting [2]) was -2.84%; in assay [1] (setting [3]), -13.4%; in assay [1] (setting [5]), -7.07%; in assay [1] (setting [4]), -22.1%.
For the compound `CN1C[C@H](C(=O)N[C@]2(C)O[C@@]3(O)[C@@H]4CCCN4C(=O)[C@H](Cc4ccccc4)N3C2=O)C[C@@H]2c3cccc4[nH]cc(c34)C[C@H]21`, the Potency result in the assay with OV90, with PA-1, in the assay on SKOV3, in the assay on Tov-21-G and with Tov112D was “inactive” throughout. Also, the activity, negative = cell killing in assay [1] (setting [2]) was -29.3%; in assay [1] (setting [4]), 4.11%. For the same compound, the Potency in assay [1] (tumour line A) is 10 µM (active).
For `COC(=O)[C@@H](N)Cc1ccc(O)c(O)c1`, the Potency entry with OV90, in the assay with PA-1, in the assay with SKOV3, in the assay with Tov-21-G and with Tov112D was “inactive” in each case.
Take `CCOC(=O)c1cnc2c(cnn2CC)c1NN=C(C)C`: the Potency result with OV90, in the assay with PA-1, in the assay with SKOV3, with Tov-21-G, in the assay with Tov112D and in the assay with astro was “inactive” in each case. The values for the activity, negative = cell killing in assay [1] (setting [2]), in assay [1] (setting [3]) and in assay [1] (setting [4]) were -11.6%, -28.3% and -18.1%, respectively. For the same compound, the Potency in assay [1] (tumour line A) was 11.2 µM (active).
Turning to `CCCCOCCOCCOCc1cc2c(cc1CCC)OCO2`, the Potency entry with OV90, in the assay with PA-1, in the assay on SKOV3, in the assay on Tov-21-G, in the assay with Tov112D and in the assay on astro was “inactive” in each case. The activity, negative = cell killing in assay [1] (setting [2]) was -4.83%; in assay [1] (setting [3]), 11.7%; in assay [1] (setting [4]), -0.263%; in assay [1] (at 91.6 µM (top of the series), tumour line B), -11.5%; in assay [1] (at 91.6 µM (top of the series), tumour line D), -27.9%; in assay [1] (at 99.2 µM (top of the series), tumour line C), 13.4%. The Potency in assay [1] (tumour line A) was 31.6 µM (active).
For the compound `C[N+](C)(C)CCOC(=O)CCC(=O)OCC[N+](C)(C)C`, the Potency entry in the assay on OV90, in the assay on PA-1, in the assay with SKOV3, in the assay with Tov-21-G and in the assay on Tov112D was “inactive” in each case. Besides, the activity, negative = cell killing in assay [1] (setting [2]) is 5.74%; in assay [1] (setting [3]), -9.68%; in assay [1] (setting [5]) it was -19.2%; in assay [1] (setting [4]), 9.88%.
On to `COc1cc2c(cc1OC)-c1cc(=Nc3c(C)cc(C)cc3C)n(C)c(=O)n1CC2`, for which the Potency entry with OV90 is “inactive”.
Take `CN(C)C(=O)Oc1ccc[n+](C)c1`: the Potency result in the assay with OV90, in the assay with PA-1, in the assay with SKOV3, with Tov-21-G and in the assay on Tov112D was “inactive” each time. Moreover, the activity, negative = cell killing in assay [1] (setting [2]) was 5.33%; in assay [1] (setting [3]) it was -8.24%; in assay [1] (setting [5]), -28.3%; in assay [1] (setting [4]) it was -15.6%.
Consider `CC(=O)OCC1=C(C(=O)O)N2C(=O)[C@@H](NC(=O)Cc3cccs3)[C@H]2SC1`, for which the Potency result in the assay on OV90, in the assay with PA-1, with SKOV3, with Tov-21-G, with Tov112D and in the assay with astro was “inactive” each time. Besides, the activity, negative = cell killing was 5.86% in assay [1] (setting [2]), -7.52% in assay [1] (setting [3]), -19.9% in assay [1] (setting [5]) and -19.9% in assay [1] (setting [4]).
As for `CCO/C([O-])=N/c1c[n+](N2CCOCC2)no1`, the Potency entry in the assay on OV90, in the assay on PA-1, in the assay with SKOV3, in the assay with Tov-21-G and in the assay on Tov112D was “inactive” throughout. In addition, the activity, negative = cell killing was -6.76% in assay [1] (setting [6]), -3.07% in assay [1] (setting [7]), -1.62% in assay [1] (setting [8]) and -22.7% in assay [1] (setting [9]).
